Source: PubChem (Broad Institute)
Shown is part of a subset that was picked to be rich in hits.
Tg IFNy HTS: blocks Toxoplasma gondii growth in the presence of IFN-gamma | 3.8% of 69,000 active | activity change, negative = inhibition, % (no concentration beside the values) | Toxoplasma gondii growth in IFN-gamma-treated host cells; active compounds read low | AID 1259416; in the data active = activity change below about -70%, passing the limit was not always enough;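 also: host cells are HeLa cells infected with Toxoplasma gondii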
The depositor's hits bear a star.

SMILES | Tg IFNy HTS
O=C(Nc1ccccc1)c1c(O)c2cccnc2n(-c2cccc(F)c2)c1=O | 49
Cn1cc(C(=O)N2CCC(Cc3nn(C)cc3C(=O)NCc3ccccc3)CC2)cn1 | -11
O=C(CC1NC(=O)c2ccccc21)NCCc1nc2c(s1)CCC2 (stereo not drawn) | -39
O=C(c1nc(-c2cccc(F)c2)n2c1CCCCC2)N1CCN(c2ccccn2)CC1 | -39
COc1ccccc1NC(=O)CCCCCN1C(=O)c2cccc3cccc(c23)C1=O | 20
COc1ccc(S(=O)(=O)NC(C)C)cc1N | -21
CCN1C[C@H](COC)[C@@]2(CCN(C(=O)c3cc4ccccc4s3)C2)C1 | 0
CCCNc1c(C(=O)OC)c(=O)[nH]c2c(Cl)cccc12 | -13
COc1cc(/C=C/C(=O)N2CCN(CC(=O)NC(C)C)CC2)cc(OC)c1OC | 1
O=C(CCCl)NCCc1ccccc1 | 31
COC(=O)C1=C(C)NC(C)=C(C(=O)O[C@@H]2CCCN(Cc3ccccc3)C2)[C@@H]1c1cccc([N+](=O)[O-])c1 | 32
COc1ccc(-c2nc(CNS(=O)(=O)c3ccc(C(C)C)cc3)c(C)o2)cc1 | -75*
Cc1cccc2nc(Cn3c4ccccc4c4nc5n(c(=O)c43)CCS5)cc(=O)n12 | 24
Clc1cccc(-c2nnc(-c3nc(NCCC4=CCCCC4)c4ccccc4n3)o2)c1 | -83*
CN(C)C(=O)COCc1nnc2n1CCN(Cc1ccsc1)C2 | -2
O=C(NCC(c1ccccc1)c1c[nH]c2ccccc12)c1ccc(C(F)(F)F)cc1 (stereo not drawn) | -88*
Cc1[nH]cnc1CN1CCOC2(COCCN(C)C2)C1 (stereo not drawn) | -4
CC(c1cccc(-c2ccc(C(=O)O)o2)c1)N(C)C (stereo not drawn) | -3
CCC(=O)Nc1ccc2c(c1)OC[C@H](C)N(Cc1ccccc1)C[C@H](C)[C@@H](OC)CN(C)C2=O | 173
Cc1ccc(-n2sc(=O)n(Cc3ccc(F)cc3)c2=O)cc1 | -4
CN1CCCC1(Cc1ccccc1)C(=O)O (stereo not drawn) | -55
Cc1cccc(CN2CCCC3(CCN(c4cncnc4)C3=O)C2)n1 (stereo not drawn) | -3
CCOC(=O)c1c(C)nc2ccc(Cl)cc2c1-c1ccccc1 | -5
CCc1ccccc1NC(=O)c1c(O)c2cccnc2n(-c2cccc(F)c2)c1=O | -104*
Cn1c(=O)c2c(nc(CN3CCc4ccccc4C3)n2Cc2ccccc2F)n(C)c1=O | -79*
SMILES | Tg IFNy HTS
CCOC(=O)N1CCC(N2CCN(c3cc(N(C)CC)ncn3)CC2)CC1 | -3
Cc1cc(C)n(-c2ncnc3sc(-c4ccccc4)cc23)n1 | -94*
Cn1cccc1C(=O)N1C[C@H]2CN(Cc3cccc(F)c3)C[C@H]2C1 | -1
COc1ccc(NC(=O)N2CCCCC2c2cccc(F)c2)cc1 (stereo not drawn) | 0
Cc1n[nH]c(C)c1N=Nc1cc(Cl)cc(Cl)c1 | -92*
COc1c(F)cc(C2CC(=O)Nc3c2c(C(C)C)nn3C)cc1Cl (stereo not drawn) | 4
O=c1[nH]c(=O)n([C@H]2CC(O)[C@@H](CO)O2)cc1C(F)(F)F (stereo partly drawn) | -50
COc1cccc(C(=O)N2CCC3(CC2)NC(=O)c2cc(C)ccc2N3C)c1 | 11
O=C(NC(=O)c1sc2ccccc2c1Cl)c1ccccc1O | -107*
O=C(O)CCn1c(=O)sc2ccccc21 | 7
O=C(c1cc2cccnc2n(Cc2ccc(F)cc2)c1=O)N1CCN(Cc2ccccc2)CC1 | -30
CCOc1ccc(CCC(=O)N2CCCc3c(cnn3C)C2)cc1 | 26
C#C[C@]1(O)CC[C@H]2[C@@H]3CCC4=CC(=O)CC[C@@H]4[C@H]3CC[C@@]21C | -68
O=C(NCC1CCN(Cc2ccc3nonc3c2)C1)c1ccccn1 (stereo not drawn) | -8
N#Cc1cnn(-c2ncnc3c2cnn3-c2ccccc2)c1N | -93*
C[C@@H]1CN([C@H](C)CO)C(=O)c2cc(N(C)C)ccc2O[C@H]1CN(C)Cc1ccc(Oc2ccccc2)cc1 | 60
O=C(Nc1cccc(Cl)c1)N1CCC2(CC1)Nc1cc(F)ccc1-n1cccc12 | 150
O=C(c1ccc2c(c1)OCO2)N1CCc2c([nH]c3ccccc23)C1c1ccccc1 (stereo not drawn) | -98*
C=CC(=O)Nc1cc2c(Nc3ccc(F)c(Cl)c3)ncnc2cc1OCCCN1CCOCC1 | -4
Cc1ccc(S(=O)(=O)N2CCC3(CC2)NCCN=C3NCc2ccc(F)c(Cl)c2)cc1C | -19
CC(C)c1ccc(NC(=O)CN2C(=O)CCc3cc(S(=O)(=O)N4CCCCC4)ccc32)cc1 | -113*
NC(=O)c1ccccc1O | 11
CCOC(=O)c1nn(Cc2ccc(OC)cc2)c2c1CN(C(=O)CSc1ccncc1)CC2 | -67
Cc1ccc(NC(=O)CN2C(=O)CCc3cc(S(=O)(=O)N4CCCC4)ccc32)cc1C | 19
CCOc1ccccc1OCCN[C@H](C)Cc1ccc(OC)c(S(N)(=O)=O)c1 | 16
